Several values for one entry are separate records, joined by “and”; a condition that tells them apart may be missing. Equal values may be shown once. About 2,000 (36%) of roughly 5,500 compounds were called active. Roughly 18% stayed inconclusive and do not appear here. Cut-off read from the data, not from the text of the source: active = normalized growth mostly below about 0.91 (no sharp cut-off); inconclusive = no clear call, values can overlap the other calls; inactive = mostly above about 0.92. The list shows a part of the results.
Experiment: chemical genetic growth profiling, strain panel (AID 1159580);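 note: tested at 20 µM; growth read once vehicle control cultures reached saturation at 30 °C; 1 = growth at the plate median or of vehicle wells; lower values mean less growth of the strain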
Settings: S. cerevisiae deletion strains, growth OD

Measured: normalized growth

CCN(CC)CCOc1ccc(/C(=C(\Cl)c2ccccc2)c2ccccc2)cc1
0.0616 (active) and 0.946 (inactive): locus YJL095W, strain BCK1, stronger effect = lower value
0.0542 (active) and 0.924 (inactive): locus YHR030C, strain SLT2, stronger effect = lower value
active: locus YAL013W, strain DEP1, stronger effect = lower value 0.0553 | locus YAL021C, strain ccr4, stronger effect = lower value 0.064 | locus YAL026C, strain drs2, stronger effect = lower value 0.0617 | locus YAL030W, strain snc1, stronger effect = lower value 0.076 | locus YBL061C, strain skt5, stronger effect = lower value 0.0714 | locus YBR009C, strain hhf1, stronger effect = lower value 0.0875 | locus YBR021W, strain FUR4, stronger effect = lower value 0.089 | locus YBR023C, strain chs3, stronger effect = lower value 0.0792 | locus YBR171W, strain sec66, stronger effect = lower value 0.17 | locus YBR229C, strain ROT2, stronger effect = lower value 0.0488 | locus YBR231C, strain swc5, stronger effect = lower value 0.0847 | locus YBR279W, strain paf1, stronger effect = lower value 0.265 | locus YCL011C, strain gbp2, stronger effect = lower value 0.0699 | locus YCL016C, strain dcc1, stronger effect = lower value 0.203 | locus YCL029C, strain bik1, stronger effect = lower value 0.0627 | locus YCL069W, strain vba3, stronger effect = lower value 0.11 | locus YCR088W, strain abp1, stronger effect = lower value 0.107 | locus YDL005C, strain med2, stronger effect = lower value 0.11 | locus YDL035C, strain GPR1, stronger effect = lower value 0.0517 | locus YDL040C, strain nat1, stronger effect = lower value 0.479 | locus YDL074C, strain BRE1, stronger effect = lower value 0.0809 | locus YDL101C, strain DUN1, stronger effect = lower value 0.0611 | locus YDL185W, strain tfp1, stronger effect = lower value 0.124 | locus YDL192W, strain arf1, stronger effect = lower value 0.0614 | locus YDR001C, strain nth1, stronger effect = lower value 0.216 | locus YDR069C, strain doa4, stronger effect = lower value 0.0706 | locus YDR101C, strain arx1, stronger effect = lower value 0.0624 | locus YDR137W, strain rgp1, stronger effect = lower value 1.41 [resistant] | locus YDR159W, strain sac3, stronger effect = lower value 0.105 | locus YDR162C, strain NBP2, stronger effect = lower value 0.0484 | locus YDR195W, strain ref2 0.235 | locus YDR297W, strain sur2, stronger effect = lower value 0.0942 | locus YDR318W, strain mcm21, stronger effect = lower value 0.0641 | locus YDR334W, strain swr1, stronger effect = lower value 0.0931 | locus YDR335W, strain msn5, stronger effect = lower value 0.093 | locus YDR388W, stronger effect = lower value 0.055 | locus YDR392W, strain spt3, stronger effect = lower value 0.0803 | locus YDR502C, strain sam2, stronger effect = lower value 0.0655 | locus YEL003W, strain gim4, stronger effect = lower value 0.133 | locus YEL037C, strain rad23, stronger effect = lower value 0.099 | locus YEL061C, strain CIN8 (second series), stronger effect = lower value 0.3 | locus YEL061C, strain CIN8, stronger effect = lower value 0.0516 | locus YER015W, strain faa2, stronger effect = lower value 0.143 | locus YER016W, strain bim1, stronger effect = lower value 0.218 | locus YER110C, stronger effect = lower value 0.0804 | locus YER111C, strain swi4, stronger effect = lower value 0.529 | locus YER155C, strain BEM2 (second series), stronger effect = lower value 0.851 | locus YER155C, strain BEM2, stronger effect = lower value 0.0653 | locus YER167W, strain BCK2, stronger effect = lower value 0.0512 | locus YFR010W, strain ubp6, stronger effect = lower value 0.0804 | locus YGL078C, strain dbp3, stronger effect = lower value 0.919 | locus YGL086W, strain mad1, stronger effect = lower value 0.0596 | locus YGL167C, strain pmr1, stronger effect = lower value 0.244 | locus YGL173C, strain kem1, stronger effect = lower value 0.497 | locus YGL227W, strain vid30, stronger effect = lower value 0.144 | locus YGL240W, strain doc1, stronger effect = lower value 0.228 | locus YGL248W, strain PDE1, stronger effect = lower value 0.0492 | locus YGL253W, strain hxk2, stronger effect = lower value 0.0662 | locus YGR135W, strain pre9, stronger effect = lower value 0.069 | locus YGR252W, strain gcn5, stronger effect = lower value 0.178 | locus YHR013C, strain ard1, stronger effect = lower value 0.134 | locus YHR027C, strain rpn1, stronger effect = lower value 0.109 | locus YHR079C, strain IRE1 (second series), stronger effect = lower value 0.0584 | locus YHR094C, strain hxt1, stronger effect = lower value 0.0617 | locus YHR129C, strain ARP1, stronger effect = lower value 0.0567 | locus YHR142W, strain chs7, stronger effect = lower value 0.08 | locus YHR200W, strain rpn10, stronger effect = lower value 0.0639 | locus YIL066C, strain RNR3, stronger effect = lower value 0.0508 | locus YIL073C, strain SPO22, stronger effect = lower value 0.106 | locus YIR030C, strain dcg1, stronger effect = lower value 0.0601 | locus YJL092W, strain hpr5, stronger effect = lower value 0.193 | locus YJL095W, strain BCK1 (second series), stronger effect = lower value 0.0616 | locus YJL115W, strain asf1, stronger effect = lower value 0.262 | locus YJL129C, strain trk1, stronger effect = lower value 0.158 | locus YJL134W, strain LCB3, stronger effect = lower value 0.0524 | locus YJL154C, strain vps35, stronger effect = lower value 0.095 | locus YJL164C, strain tpk1, stronger effect = lower value 0.0775 | locus YJL166W, strain qcr8, stronger effect = lower value 0.0887 | locus YJL168C, strain set2, stronger effect = lower value 0.0577 | locus YJL187C, strain SWE1 (second series), stronger effect = lower value 0.0519 | locus YJR043C, strain POL32, stronger effect = lower value 0.064
inactive: locus YHR079C, strain IRE1, stronger effect = lower value 0.945 | locus YIL125W, strain kgd1, stronger effect = lower value 0.983 | locus YJR066W, strain TOR1, stronger effect = lower value 0.982

— PubChem BioAssay AID1159580 (chemical genetic matrix, 2015)
